Test results as given in PubChem BioAssay (NCI).
About 83,000 compounds went through this panel and 20% of them were active in at least one assay; those are over-represented in the sample as a whole.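 Activity criterion: percent growth below 10, measured after cells in 96-well plates were exposed to a single compound concentration for 48 hours.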 Unmarked numbers belong to inactive results. Activity calls are given as the source filed them.

Tests used:
Assay in all cases: NCI-60 one-dose screen, 48 h (100 = growth as untreated, 0 = no growth, -100 = all killed)
Details in all cases: 10 µM unless noted
NCI-H23 lung = test system: NCI-H23 lung
NCI-H226 lung = test system: NCI-H226 lung
NCI-H322M lung = test system: NCI-H322M lung
HOP-62 NSCLC = test system: HOP-62 NSCLC
NCI-H460 lung = test system: NCI-H460 lung
NCI-H522 lung = test system: NCI-H522 lung
A549/ATCC NSCLC = test system: A549/ATCC NSCLC
786-0 renal = test system: 786-0 renal
COLO 205 colon = test system: COLO 205 colon

SMILES	growth (NCI-H23 lung)	growth (NCI-H226 lung)	growth (NCI-H322M lung)	growth (HOP-62 NSCLC)	growth (NCI-H460 lung)	growth (NCI-H522 lung)	growth (A549/ATCC NSCLC)	growth (786-0 renal)	growth (COLO 205 colon)
COc1c(F)ccc(C(=O)Nc2ccc3nc(NC(=O)C4CCCN(S(=O)(=O)c5ccc(Cl)cc5)C4)sc3c2)c1F (stereo unspecified)	85.7%	76%	86.6%	102%	81.3%	76.6%	65.6%	54.7%	77.8%
COc1ccc(-c2ccnc(SCc3cc4ccccc4[nH]c3=O)n2)cc1	76.1%	63.5%	82.5%	32.3%	33.6%	46.9%	61%	71%	77.5%
Cc1ccc(S(=O)(=O)c2nc(S(=O)(=O)c3ccc(C)cc3)c(N3CCC(O)CC3)s2)cc1	62.5%	84.6%	77.3%	97.5%	46.2%	19.7%	62.1%	77.1%	98%
N/C(=N\c1nc2ccccc2s1)NC(=O)Nc1ccc(Cl)cc1Cl	-83.4% (active)	-40.2% (active)	-51.3% (active)	-77% (active)	-95.9% (active)	-78.6% (active)	-85.4% (active)	-78.6% (active)	-87.7% (active)
O=C1CCCc2cc(OCC(=O)N3CCCCC3)ccc2N1	105%	101%	116%	105%	115%	108%	113%	116%	117%
CC1(C)CC[C@]2(C(=O)Nc3ccc(Br)cc3)CC[C@]3(C)C(=CCC4[C@@]5(C)C[C@@H](O)[C@H](O)[C@@](C)(CO)C5CC[C@]43C)C2C1 (stereo partly specified)	9.43% (active)	-28.6% (active)	54.5%	5.6% (active)	-42.1% (active)	-31.3% (active)	17.2%	-28.2% (active)	-74.1% (active)
Cc1nc(Nc2ncc(C(=O)Nc3c(C)cccc3Cl)s2)cc(N2CCN(CCCNC(=O)COc3ccc(C4CCC(=O)NC4=O)cc3)CC2)n1 (stereo unspecified)	68.8%	68.5%	20.8%	35.4%	95.8%	17%	33.4%	14.4%	10.3%
O=C(Cn1c(/C=C/c2ccccc2)nc2ccccc2c1=O)Nc1ccccc1	90.2%	60%	87.5%	57.5%	43.2%	57.2%	38.2%	1.52% (active)	79.3%
N/N=C(\N)c1c(N)nc(=S)[nH]c1-c1ccc(Cl)cc1Cl	103%	106%	106%	92.5%	116%	95.3%	104%	101%	120%
